Results on 15 molecules are retold here after PubChem BioAssay (NCATS).

The target in assay [1] is Lysosomal acid glucosylceramidase (Homo sapiens) (UniProt P04062). The experiment in a line: Glucocerebrosidase-p2 (AID 348; in the data active = potency below about 10 µM; also: potency is read from the fitted curve at half-maximal effect). The note with it: purified GBA, blue fluorogenic substrate, 40 min. The procedure, abridged:
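Normal human glucocerebrosidase (0.2 nM) with blue fluorogenic substrate (80 uM final) in citrate/phosphate pH 5.9 with 10mM sodium taurocholate, 0.01% tween-20; 40 min RT, NaOH/glycine stop; fluorescence Ex 365/Em 440; AC50 from a titration from 0.6 nM upwards.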

A short description of assay [2]: AP1 Signaling Pathway (AID 357). Also: % is scaled to controls: 0 for no effect and ±100 for the full control effect. The note with it: ME-180 AP-1-bla reporter, EGF-induced, beta-lactamase ratio, 5 h; at 7.69 µM (top of the series) unless noted. Summed up: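 In this screen, ME-180 cells in Opti-MEM with 0.5% dialyzed FBS received EC50 EGF and compound titrations for 5 h. AP-1 reporter beta-lactamase was detected via CCF4 ratio, giving AC50 for positive and negative modulators.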

For assay [3], the target named is Cytochrome P450 1A2 (Homo sapiens) (UniProt P05177). Nature of the assay: p450-cyp1a2 (AID 410; calls by dose curve; also: potency is read from the fitted curve at half-maximal effect). The note with it: recombinant CYP1A2, luciferin-ME demethylation, luminescence; series mostly up to 11.4 µM. The procedure, abridged: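 Luminescent demethylation readout: Luciferin-ME (100uM, equal to Km) turned over by 20nM CYP1A2 for 60 min at room temperature after NADPH regeneration addition, following 10 min compound preincubation. Normalization used 57 uM furafylline as full inhibition.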

Assay [4] can be described thus: NFAT Signaling Pathway (AID 444).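 Also: carbachol stimulus at about its EC50 of 1 µM final; % is scaled to controls: 0 for no effect and ±100 for the full control effect.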 The note with it: Jurkat NFAT-bla M1, carbachol, beta-lactamase ratio, 5 h; at 7.69 µM (top of the series) unless noted. Summed up: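 Read-out: CCF4 FRET ratio (460 nm/530 nm) after 1 h RT dye loading, used for %activity and AC50 from titration series. Cells: Jurkat NFAT-β-lactamase/M1 line, treated with compound plus 1 uM carbachol for 5 h, 37 °C.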

Assay [5] can be described thus: Stat Signaling Pathway (AID 446).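 Also: ME-180 cervical cancer cells given 40 pM IL-6 alongside compound; SIE-controlled beta-lactamase reporter measured as 460/530 nm FRET emission ratio; % is scaled to controls: 0 for no effect and ±100 for the full control effect.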 The note with it: ME-180 (cervical carcinoma) SIE beta-lactamase reporter, IL-6 stimulated, 5 h; at 7.69 µM (top of the series) unless noted. Summed up:
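Normalization used AC90 stimulation (300 pM IL-6) and AC90 inhibition (125 nM pan-JAK inhibitor at 40 pM IL-6). The underlying signal is SIE-driven beta-lactamase in ME-180 cells after 5 h IL-6 exposure with compound.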

Assay [6] has as its target Glucocorticoid receptor (Homo sapiens) (UniProt P04150). Nature of the assay: GR-GFP Redistribution (AID 450;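 active = compounds whose dose series gives a full or clear partial fitted curve of increased nuclear translocation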; also: potency is read from the fitted curve at half-maximal effect). The note with it: U2OS GR-GFP nuclear translocation, laser cytometry, 2 h.
For assay [7] the target is unchanged. Nature of the assay: GR-EFC Redistribution (AID 451; calls by dose curve; also: potency is read from the fitted curve at half-maximal effect). The conditions noted are these: CHO-K1 GR-EFC translocation, beta-gal luminescence, 2 h. The procedure, abridged:
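Translocation of GR-ED fusion to nuclear EA restores b-gal, read by luminescence after 1 h room-temperature detection. Engineered CHO-K1 biosensor cells, 1,000/well, exposed 2 h at 37 C to titrations up to 46 uM final.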

In assay [8] the target is Mitogen-activated protein kinase 10 (Mus musculus) (UniProt Q61831). The experiment in a line: JNK3 AlphaScreen Assay (AID 530).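 Also: kinase came from lysate of stimulated human HepG2 cells; signal reports phosphorylation of biotinylated GST-cJun 1-79 at Ser73 with 10 µM ATP; % is scaled to controls: 0 for no effect and ±100 for the full control effect.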 The conditions noted are these: JNK3 lysate, c-Jun phosphorylation; series mostly up to 11.4 µM. The procedure, abridged:
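qHTS titrations with 15 min compound pre-incubation before adding ATP (10 uM final). Read-out: AlphaScreen of Ser73-phosphorylated biotin-GST-cJun using HepG2 lysate JNK3 activated by IL-1β and TNFα.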
On the technique in general: In Alpha technology, singlet oxygen from a donor bead excites a nearby acceptor bead.

For assay [9], the target named is 3',5'-cyclic-AMP phosphodiesterase 4B (Homo sapiens) (UniProt Q07343). The experiment in a line: qHTS Assay for Inhibitors of PDE-IV (AID 607; active = well fitted activation curve with a large enough effect in the main read-out, with a control signal flat, not every such curve was filed as active; also: % of control where 0% means no effect). The conditions noted are these: HEK293 ACTOne CNG channel cells, membrane potential fluorescence; series mostly up to 22.9 µM. The procedure, abridged: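 HEK293 ACTOne cells with CNG channel (1000/well), endogenous PDE4; membrane potential dye, compounds up to 22.9 uM final. Fluorescence Ex 535/Em 590; RO 20-1724 (100 uM final) as reference.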
(In general: Quantitative high-throughput screening tests each substance at several concentrations.)

Assay [10] has as its target Cytochrome P450 3A4 (Homo sapiens) (UniProt P08684). The experiment in a line: qHTS Assay for Activators of Cytochrome P450 3A4 (AID 885; active = well fitted curve in the direction sought with a large enough effect; an effect the other way counts as inactive or inconclusive; also: nearly all actives have a fitted effect of over 65% in size). The note with it: recombinant CYP3A4, Luciferin-PPXE luminescence, 60 min; series mostly up to 11.4 µM. Summed up: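 Human CYP3A4 dealkylates Luciferin-PPXE to luciferin, which luciferase detection converts to light. Substrate was at its KM (25uM), buffer 200mM KPO4, reaction 60 min at RT.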

The target in assay [11] is Cytochrome P450 2D6 (Homo sapiens) (UniProt P10635). The experiment in a line: qHTS Assay for Inhibitors and Substrates of Cytochrome P450 2D6 (AID 891; active = well fitted curve in the direction sought with a large enough effect; an effect the other way counts as inactive or inconclusive; also: potency is read from the fitted curve at half-maximal effect; nearly all actives have a fitted effect of over 60% in size). The note with it: recombinant CYP2D6, luciferin-ME EGE luminescence; series mostly up to 11.4 µM. The procedure, abridged: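 Luminescent read-out of luciferin formed by 5 nM human CYP2D6 demethylating 30 uM Luciferin-ME EGE (Km level) over 60 min at room temperature after NADPH regeneration addition. Data normalized to full inhibition by 1.43 uM quinidine.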

The target in assay [12] is Cytochrome P450 2C19 (Homo sapiens) (UniProt P33261). Nature of the assay: qHTS Assay for Inhibitors and Substrates of Cytochrome P450 2C19 (AID 899; active = well fitted curve in the direction sought with a large enough effect; an effect the other way counts as inactive or inconclusive; also: potency is read from the fitted curve at half-maximal effect; nearly all actives have a fitted effect of over 60% in size). The note with it: recombinant CYP2C19, luciferin-H EGE luminescence; series mostly up to 11.4 µM. The procedure, abridged: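 Luminescence readout of luciferin formed from 10uM Luciferin-H EGE (KM level) by 5 nM CYP2C19 in 50mM KPO4. 60 min NADPH-driven reaction at 37C after 10 min compound preincubation; data scaled to 57uM ketoconazole inhibition.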

SMILES strings stand for the structures. A number with no mark means an inactive call. Results filed as inconclusive are left out. The source made the active and inactive calls. Unless noted, calls follow the shape of the dose curve; as a rule, active = well fitted curve in either direction with a large enough effect (not every such curve was filed as active); inconclusive = small, poorly fitted or top-dose-only effect, or another doubt; inactive = flat fitted curve, though single readings scatter. Bounds are passed on as bounds.

Chain of 3',5'-cyclic-AMP phosphodiesterase 4B (Homo sapiens) (Q07343 whole entry, looked up): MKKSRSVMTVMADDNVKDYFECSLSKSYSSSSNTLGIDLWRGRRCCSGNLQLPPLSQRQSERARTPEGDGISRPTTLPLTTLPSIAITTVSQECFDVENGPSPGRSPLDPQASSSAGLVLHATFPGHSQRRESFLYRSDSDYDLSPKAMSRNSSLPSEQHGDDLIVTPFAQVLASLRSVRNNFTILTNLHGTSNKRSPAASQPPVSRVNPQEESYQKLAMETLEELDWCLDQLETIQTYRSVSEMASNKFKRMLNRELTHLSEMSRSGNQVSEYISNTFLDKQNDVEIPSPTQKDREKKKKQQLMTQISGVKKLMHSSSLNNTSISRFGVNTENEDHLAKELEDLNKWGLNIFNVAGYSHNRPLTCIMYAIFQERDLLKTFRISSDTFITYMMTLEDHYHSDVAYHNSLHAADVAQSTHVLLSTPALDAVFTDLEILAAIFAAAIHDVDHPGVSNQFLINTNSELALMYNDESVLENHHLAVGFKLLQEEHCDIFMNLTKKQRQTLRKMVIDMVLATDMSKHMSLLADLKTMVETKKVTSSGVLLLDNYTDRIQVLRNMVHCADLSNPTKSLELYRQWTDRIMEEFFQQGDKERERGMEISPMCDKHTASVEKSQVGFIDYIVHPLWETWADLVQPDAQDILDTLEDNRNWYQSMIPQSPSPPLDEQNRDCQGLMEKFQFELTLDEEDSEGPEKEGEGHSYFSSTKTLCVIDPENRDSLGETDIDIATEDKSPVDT
Chain of Cytochrome P450 3A4 (Homo sapiens) (P08684 whole entry, looked up): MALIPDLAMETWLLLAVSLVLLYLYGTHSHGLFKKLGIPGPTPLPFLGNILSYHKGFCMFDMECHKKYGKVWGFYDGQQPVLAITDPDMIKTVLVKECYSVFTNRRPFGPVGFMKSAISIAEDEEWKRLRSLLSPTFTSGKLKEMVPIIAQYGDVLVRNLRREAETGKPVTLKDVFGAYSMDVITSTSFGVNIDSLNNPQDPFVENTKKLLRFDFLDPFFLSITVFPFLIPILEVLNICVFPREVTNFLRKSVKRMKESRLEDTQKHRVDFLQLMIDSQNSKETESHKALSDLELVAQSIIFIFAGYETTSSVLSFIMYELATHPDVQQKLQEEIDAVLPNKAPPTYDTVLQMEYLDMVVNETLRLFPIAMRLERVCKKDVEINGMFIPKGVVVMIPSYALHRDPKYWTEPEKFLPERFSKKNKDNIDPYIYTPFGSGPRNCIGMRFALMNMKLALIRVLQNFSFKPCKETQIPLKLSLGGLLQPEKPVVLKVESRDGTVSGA
Chain of Cytochrome P450 1A2 (Homo sapiens) (P05177 whole entry, looked up): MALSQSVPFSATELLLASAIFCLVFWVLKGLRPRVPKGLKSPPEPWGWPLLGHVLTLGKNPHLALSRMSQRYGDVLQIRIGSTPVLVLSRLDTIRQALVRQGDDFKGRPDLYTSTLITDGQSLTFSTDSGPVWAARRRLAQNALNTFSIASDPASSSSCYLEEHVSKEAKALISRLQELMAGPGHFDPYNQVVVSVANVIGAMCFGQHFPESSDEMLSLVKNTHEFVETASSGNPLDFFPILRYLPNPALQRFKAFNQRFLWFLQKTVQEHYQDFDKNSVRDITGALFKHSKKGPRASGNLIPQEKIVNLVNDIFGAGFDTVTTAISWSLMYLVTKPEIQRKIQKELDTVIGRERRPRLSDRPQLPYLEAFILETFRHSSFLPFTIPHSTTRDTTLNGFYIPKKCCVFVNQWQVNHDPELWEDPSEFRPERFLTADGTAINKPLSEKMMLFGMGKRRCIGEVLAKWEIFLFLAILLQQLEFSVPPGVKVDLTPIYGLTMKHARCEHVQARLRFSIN
Chain of Glucocorticoid receptor (Homo sapiens) (P04150 whole entry, looked up): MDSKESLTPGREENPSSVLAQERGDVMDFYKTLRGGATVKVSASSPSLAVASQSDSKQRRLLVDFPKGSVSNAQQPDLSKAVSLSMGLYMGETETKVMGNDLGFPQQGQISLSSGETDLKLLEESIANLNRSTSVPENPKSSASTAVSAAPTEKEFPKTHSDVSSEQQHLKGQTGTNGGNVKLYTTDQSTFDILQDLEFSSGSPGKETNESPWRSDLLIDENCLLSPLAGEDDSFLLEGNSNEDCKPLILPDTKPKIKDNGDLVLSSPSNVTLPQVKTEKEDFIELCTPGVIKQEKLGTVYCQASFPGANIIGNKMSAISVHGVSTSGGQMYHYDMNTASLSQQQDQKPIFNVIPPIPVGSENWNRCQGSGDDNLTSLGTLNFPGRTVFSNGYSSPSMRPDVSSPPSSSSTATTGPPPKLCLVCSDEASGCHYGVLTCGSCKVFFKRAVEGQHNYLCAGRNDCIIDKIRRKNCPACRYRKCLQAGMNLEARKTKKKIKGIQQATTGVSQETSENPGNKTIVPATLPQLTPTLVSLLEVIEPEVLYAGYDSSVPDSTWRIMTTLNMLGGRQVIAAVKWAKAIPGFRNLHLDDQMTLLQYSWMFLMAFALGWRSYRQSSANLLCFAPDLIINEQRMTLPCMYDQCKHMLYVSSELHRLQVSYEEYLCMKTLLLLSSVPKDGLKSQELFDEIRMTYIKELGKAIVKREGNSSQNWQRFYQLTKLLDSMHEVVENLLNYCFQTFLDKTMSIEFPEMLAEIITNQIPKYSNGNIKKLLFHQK
Chain of Lysosomal acid glucosylceramidase (Homo sapiens) (P04062 whole entry, looked up): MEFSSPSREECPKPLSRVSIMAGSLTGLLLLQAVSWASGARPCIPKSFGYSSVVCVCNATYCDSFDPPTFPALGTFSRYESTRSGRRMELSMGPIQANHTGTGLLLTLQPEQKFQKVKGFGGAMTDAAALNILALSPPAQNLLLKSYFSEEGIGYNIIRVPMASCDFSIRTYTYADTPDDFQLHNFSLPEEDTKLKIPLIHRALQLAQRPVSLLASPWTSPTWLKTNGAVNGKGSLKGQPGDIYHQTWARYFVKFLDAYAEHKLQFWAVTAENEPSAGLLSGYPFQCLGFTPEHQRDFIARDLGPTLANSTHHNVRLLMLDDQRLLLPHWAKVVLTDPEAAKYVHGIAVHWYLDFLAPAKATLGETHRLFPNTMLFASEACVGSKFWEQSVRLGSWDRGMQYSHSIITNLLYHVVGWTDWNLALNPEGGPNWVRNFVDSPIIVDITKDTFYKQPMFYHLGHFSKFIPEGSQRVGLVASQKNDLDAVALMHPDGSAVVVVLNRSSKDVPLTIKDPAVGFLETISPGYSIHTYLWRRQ
Chain of Cytochrome P450 2D6 (Homo sapiens) (P10635 whole entry, looked up): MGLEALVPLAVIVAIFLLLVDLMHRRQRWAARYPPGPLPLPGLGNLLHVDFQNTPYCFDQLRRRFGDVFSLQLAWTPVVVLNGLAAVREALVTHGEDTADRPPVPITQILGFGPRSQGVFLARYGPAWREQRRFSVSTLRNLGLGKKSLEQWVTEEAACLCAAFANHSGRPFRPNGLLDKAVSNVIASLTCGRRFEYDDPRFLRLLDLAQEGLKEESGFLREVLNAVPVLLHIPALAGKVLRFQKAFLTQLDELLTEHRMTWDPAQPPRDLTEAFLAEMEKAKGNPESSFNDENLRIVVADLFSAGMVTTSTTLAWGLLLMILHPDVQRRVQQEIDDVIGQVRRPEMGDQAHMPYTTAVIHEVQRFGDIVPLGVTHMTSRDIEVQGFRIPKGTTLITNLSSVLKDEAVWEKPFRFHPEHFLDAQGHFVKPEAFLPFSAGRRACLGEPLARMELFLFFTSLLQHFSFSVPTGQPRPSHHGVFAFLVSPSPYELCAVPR
Chain of Cytochrome P450 2C19 (Homo sapiens) (P33261 whole entry, looked up): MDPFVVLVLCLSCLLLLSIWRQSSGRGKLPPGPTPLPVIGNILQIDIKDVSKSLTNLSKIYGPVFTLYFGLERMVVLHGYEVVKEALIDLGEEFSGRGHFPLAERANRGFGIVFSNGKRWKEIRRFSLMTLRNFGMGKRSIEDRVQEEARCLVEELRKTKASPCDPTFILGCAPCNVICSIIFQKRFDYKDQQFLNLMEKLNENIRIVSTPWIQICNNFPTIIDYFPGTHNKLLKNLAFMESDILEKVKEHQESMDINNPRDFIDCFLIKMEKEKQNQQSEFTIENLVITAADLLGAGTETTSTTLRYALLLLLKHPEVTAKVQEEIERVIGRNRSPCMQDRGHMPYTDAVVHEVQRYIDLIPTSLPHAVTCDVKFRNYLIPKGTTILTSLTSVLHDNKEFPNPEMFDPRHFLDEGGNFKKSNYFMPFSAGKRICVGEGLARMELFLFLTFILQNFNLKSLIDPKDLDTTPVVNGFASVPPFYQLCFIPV

`O=C(O)CCc1nc(-c2ccccc2-n2cccc2)no1`: the Potency is greater than 11.4 µM in assay [1], greater than 46 µM in assay [6] and greater than 9.22 µM in assay [7]. Also, the figures for the activity change, negative = inhibition in [2], in [3] and in [4] were -5.29%, -17.3% [at 2.29 µM] and 8.59%, respectively. For the same molecule, the activity, negative = inhibition in assay [5] is -0.807%. In addition, the Potency result in assay [8], in assay [9] and in assay [10] was “inactive” each time.

For the molecule `O=[N+]([O-])c1cc(Cl)cc2c1nc(NCCO)c1ccccc12`, the Potency in assay [1] is greater than 11.4 µM; in assay [3], 0.02 µM (active); in assay [6], greater than 46 µM; in assay [7], greater than 9.22 µM. For the same molecule, the activity change, negative = inhibition in assay [2] is -24%; in [4], 22.6%. Further, the activity, negative = inhibition in [5] was -3.56%. In addition, the Potency entry in assay [8], in [9] and in assay [10] was “inactive” throughout.

On to `NC1=C(O)C(=O)[C@H](c2c[nH]c3ccc(OCc4ccccc4)cc23)O1`, for which the Potency in assay [1] is greater than 11.4 µM; in [3], 3.98 µM (active); in assay [6], greater than 46 µM; in assay [7], greater than 9.22 µM. The activity change, negative = inhibition in assay [2] is -18.8%; in assay [4], 7.15%. For the same molecule, in [5], the activity, negative = inhibition is -6.03%. Further, the Potency result in [8], in assay [9] and in [10] was “inactive” in each case.

As for `c1cc(CNCCN2CCNCC2)ccn1`, the Potency is greater than 11.4 µM in assay [1], greater than 46 µM in assay [6] and greater than 9.22 µM in [7]. For the same molecule, the activity change, negative = inhibition in [2] was -6.63%; in [4] it was 3.58%. The Potency entry in assay [3], in assay [8], in [9] and in [10] was “inactive” in each case. Also, in assay [5], the activity, negative = inhibition was -1.72%.

On to `O=C(CSc1nc2ccc([N+](=O)[O-])cc2s1)c1ccc2ccccc2c1`, for which the Potency in assay [1] was greater than 11.4 µM; in assay [3], 3.16 µM (active); in assay [6] it was greater than 46 µM; in assay [7] it was greater than 9.22 µM. The figures for the activity change, negative = inhibition in [2] and in [4] were -4.94% and 9.35%, respectively. In addition, the activity, negative = inhibition in assay [5] is 8.96%. Moreover, the Potency result in assay [8], in [9] and in assay [10] was “inactive” each time.

Regarding `NCCSCc1ccccc1Cl`, the Potency was greater than 11.4 µM in assay [1]; 3.16 µM (active) in assay [3]; greater than 46 µM in assay [6]; greater than 9.22 µM in [7]; 3.16 µM (active) in assay [11]. Also, the activity change, negative = inhibition in assay [2] is 1.67%; in [4], -5.94%. Also, the activity, negative = inhibition in [5] was 2.36%. Also, the Potency result in assay [8], in [9] and in [10] was “inactive” each time.

Take `Nc1nc(Cc2ccccc2)nc(Cc2ccccc2)c1-c1ccccc1`: the Potency in assay [1] is greater than 11.4 µM; in [3], 1 µM (active); in assay [6], greater than 46 µM; in assay [7] it was greater than 9.22 µM. Further, the activity change, negative = inhibition in assay [2] is -20.1%; in assay [4], 11.3%. Moreover, the activity, negative = inhibition in assay [5] was -7.29%. Moreover, the Potency entry in assay [8], in [9] and in assay [10] was “inactive” throughout.

For `Nc1n[nH]c2ccccc12`, the Potency in [1] is greater than 11.4 µM; in [6] it was greater than 46 µM; in [7] it was greater than 9.22 µM. The activity change, negative = inhibition in [2] was -6.63%; in assay [3], -9.1% [at 2.29 µM]; in [4], 3.29%. Moreover, the activity, negative = inhibition in assay [5] was -1.94%. Moreover, the Potency result in assay [8], in assay [9] and in assay [10] was “inactive” each time.

Turning to `Cc1cnc2cc(Cl)ccc2c1SCC(=O)O`, the values for the Potency in [1], in assay [6] and in assay [7] were greater than 11.4 µM, greater than 46 µM and greater than 9.22 µM, respectively. Further, the activity change, negative = inhibition in assay [2] was -8.88%; in assay [3], -2.3% [at 2.29 µM]; in [4] it was -0.25%. For the same molecule, in [5], the activity, negative = inhibition was -11.6%. In addition, the Potency result in [8], in assay [9] and in [10] was “inactive” in each case.

On to `CC(C)N1CCN(c2ccncc2S(=O)(=O)N2CCCCC2)CC1`, for which the Potency is greater than 11.4 µM in [1], greater than 46 µM in [6] and greater than 9.22 µM in [7]. In addition, the activity change, negative = inhibition was 0.726% in assay [2], -17% [at 2.29 µM] in assay [3] and -81.6% (active) in assay [4]. The activity, negative = inhibition in assay [5] was -6.7%. For the same molecule, the Potency entry in assay [8], in assay [9] and in assay [10] was “inactive” throughout.

On to `Cc1ccc(C)c(NC(=O)NCc2ccc(Cl)cc2)c1`, for which the Potency is greater than 11.4 µM in assay [1]; 0.794 µM (active) in [3]; greater than 46 µM in [6]; greater than 9.22 µM in assay [7]; 3.98 µM (active) in assay [11]; 1.58 µM (active) in assay [12]. Besides, the activity change, negative = inhibition is 4.89% in [2] and -4.37% in [4]. In assay [5], the activity, negative = inhibition is 8.15%. Also, the Potency entry in [8], in assay [9] and in assay [10] was “inactive” each time.

`O=C1C2=C(Nc3cc([N+](=O)[O-])ccc3N2)O[C@@H]1c1c[nH]c2ccc(COc3ccccc3)cc12`: the Potency in [1] is greater than 11.4 µM; in assay [3], 2.51 µM (active); in assay [6], greater than 46 µM; in assay [7], greater than 9.22 µM. In addition, the figures for the activity change, negative = inhibition in assay [2] and in [4] were -21.7% and 6.34%, respectively. Further, the activity, negative = inhibition in assay [5] was 0.333%. Further, the Potency result in [8], in assay [9] and in [10] was “inactive” in each case.

As for `C[C@@]12CCC(=O)C=C1CC[C@H]1[C@@H]2[C@@H](O)C[C@]2(C)[C@@H]1CC[C@@]2(O)C(=O)COC(=O)C1CCCC1`, the Potency in assay [1] is greater than 11.4 µM; in [6] it was 0.0333 µM (active); in assay [7], 0.61 µM (active). Besides, the figures for the activity change, negative = inhibition in assay [2] and in assay [4] were -7.32% and 4.12%, respectively. For the same molecule, the Potency entry in assay [3], in [8], in assay [9] and in [10] was “inactive” in each case. In addition, in assay [5], the activity, negative = inhibition was -0.238%.

In the case of `c1ccc(C2=NN[C@@H]3c4ccccc4-c4ccccc4N3C2)cc1`, the Potency is greater than 11.4 µM in assay [1], 0.2 µM (active) in assay [3], greater than 46 µM in [6] and greater than 9.22 µM in [7]. Moreover, the activity change, negative = inhibition in assay [2] was -18.5%; in [4] it was -9.73%. In addition, the activity, negative = inhibition in assay [5] is -6.54%. Moreover, the Potency entry in assay [8], in [9] and in [10] was “inactive” each time.

For `C[C@@H]1CCCN(CP(=O)(c2ccccc2)c2ccccc2)C1`, the values for the Potency in assay [1], in assay [6] and in assay [7] were greater than 11.4 µM, greater than 46 µM and greater than 9.22 µM, respectively. In addition, the activity change, negative = inhibition in [2] is 2.85%; in assay [4] it was -1.11%. For the same molecule, the Potency entry in assay [3], in [8], in assay [9] and in assay [10] was “inactive” in each case. Moreover, the activity, negative = inhibition in [5] is 0.378%.
